A selection: hits, their analogues and other compounds. The true share with any hit is near 2.7%.
TrxR1 substrate: rat thioredoxin reductase 1 substrate activity. purified TrxR1 substrate turnover, NADPH consumption readout. 390,000 tested, 0.01% active. Potency, µM (top dose mostly 114 µM), for inactives: top-dose activity change, negative = substrate turnover. AID 588456. O89049; note: % is set by controls: 0 for no effect and ±100 for the full control effect; nearly all actives have a fitted effect of over 50% in size
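Rat TrxR1, dispensed at 90 nM, was prereduced with 400 uM NADPH (final) for 5 min at ~22 deg C, then incubated with compound 15 min before 400 uM selenite. A first-read NADPH fluorescence drop versus no-compound background flagged substrates.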
HEK293 tox: cytotoxicity counter-screen for GLP-1 receptor inverse agonists | HEK293 cAMP-luciferase reporter cells, luminescence, 24 h | Potency, µM (doses to about 38.3 µM), for the others: at the highest dose activity change, negative = inhibition, usual class: inhibitors | 410,000 tested, 0.13% active;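 note: loss of luciferase light is scored as toxicity; % is set by controls: 0 for no effect and ±100 for the full control effect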
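Step one: seed cells (200 cells/uL, DMEM with 10% Nu serum, 1% pen-strep). Step two: 12-hour incubation at 37 deg C. Step three: pin 23 nL compound, incubate 24 hr. Step four: add luciferase reagent, read luminescence 12 min later.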
GLP-1R inv ag: inverse agonists of human GLP-1 receptor; Potency, µM (series often up to 38.3 µM), for inactives: top-dose activity change, negative = inhibition, usual class: inhibitors; HEK293 GLP-1R CRE-luciferase, luminescence, 24 h; GLP-1R form is constitutively active; 410,000 tested, 1.6% active; note: % is set by controls: 0 for no effect and ±100 for the full control effect; nearly all actives have a fitted effect of over 55% in size
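qHTS in 1536-well format: reporter HEK293 cells expressing constitutive GLP-1R activity in DMEM + 10% Nu serum, 24 hr with compounds at 37 deg C, luminescence read after 12 min with detection reagent.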
GLP-1R agonist: agonists of human GLP-1 receptor; 380,000 tested, 0.007% active; P43220; Potency, µM (titrated, usually from 45.6 µM), for inactives: top-dose activation, usual class: activators; HEK293 GLP-1R CRE-luciferase, luminescence, 4-6 h; cells express a hypersensitive GLP-1R form; AID 624172; note: % of control where 0% means no effect
IDH1 R132H inh: inhibitors of human mutant IDH1 R132H; IDH1-R132H enzyme, NADPH consumption, diaphorase/resazurin fluorescence; Potency, µM (titrated, usually from 76.6 µM), for inactives: at the highest dose activity change, negative = inhibition, most hits filed as inhibitors; 390,000 tested, 0.093% active; note: % is set by controls: 0 for no effect and ±100 for the full control effect; nearly all actives have a fitted effect of over 65% in size
Target sequence (O75874 whole entry R132H, stated change not applied): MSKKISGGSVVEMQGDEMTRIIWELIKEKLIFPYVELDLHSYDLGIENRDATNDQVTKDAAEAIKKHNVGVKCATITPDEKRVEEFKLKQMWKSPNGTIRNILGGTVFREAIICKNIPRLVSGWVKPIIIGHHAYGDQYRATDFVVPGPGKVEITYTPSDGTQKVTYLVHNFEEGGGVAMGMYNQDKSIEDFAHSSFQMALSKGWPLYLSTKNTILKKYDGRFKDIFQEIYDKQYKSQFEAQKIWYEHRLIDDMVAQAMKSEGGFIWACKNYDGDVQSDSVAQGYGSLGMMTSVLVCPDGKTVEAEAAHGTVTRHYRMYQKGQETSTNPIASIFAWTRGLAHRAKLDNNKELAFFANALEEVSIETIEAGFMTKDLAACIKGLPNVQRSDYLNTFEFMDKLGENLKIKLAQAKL
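IDH1-R132H (0.5 ug/mL dispensed) in pH 7.5 Tris buffer was preincubated 30 min with compound, then given a substrate mix of 0.016 mM NADPH and 2 mM alpha-KG for 80 min at room temperature; remaining NADPH was read by diaphorase/resazurin fluorescence.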
TrxR1 inh: blocks rat thioredoxin reductase 1. Potency, µM (top dose mostly 114 µM), inactives show top-dose activity change, negative = inhibition, actives largely listed as inhibitors. 390,000 tested, 1% active. AID 588453. recombinant rTrxR1, NADPH fluorescence consumption, selenite substrate. O89049; note: % is set by controls: 0 for no effect and ±100 for the full control effect; nearly all actives have a fitted effect of over 65% in size
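Rat TrxR1 (90 nM in the dispensed reagent) was pre-reduced with 400 uM NADPH for 5 min at room temperature, then incubated with compound for 15 min. After 400 uM selenite was added, NADPH fluorescence (Ex 340/Em 450 nm) was followed for 8 min.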
Starred values were filed as active, the others as inactive; u = inconclusive; x = no result given; [ ] = remark or other dose. Calls come from the whole dose curve; as a rule, active = well fitted curve in the direction sought with a large enough effect; inconclusive = small, poorly fitted or top-dose-only effect, or another doubt; inactive = no such curve, though single readings can be large; an effect the other way counts as inactive or inconclusive. Potency is the fitted concentration of half-maximal effect.

SMILES	TrxR1 substrate	HEK293 tox	GLP-1R inv ag	GLP-1R agonist	IDH1 R132H inh	TrxR1 inh
Cc1ccc(S(=O)(=O)N(CC(=O)Nc2c(C)cccc2C)c2cccc(Cl)c2)cc1	3%	4%	u	x	-2%	25%
CCc1nn(CC(=O)NC(C)C)c(=O)c2cc3cc(F)ccc3n12	6%	-28%	-74%	x	1%	5%
COc1ccc(Cl)cc1NC(=O)CN1C(=O)C(C)(C)c2cc(S(=O)(=O)N3CCCCC3)ccc21	-7%[57.1 µM]	-20%	11µM*	x	18%	3%[57.1 µM]
CCn1c2ccccc2c2cc(NC(=O)N3CCCCC3)ccc21	x	-8%	10µM*	17%	-3%	x
Cc1cc(C)c(NC(=O)c2cc(CN3CCOCC3)on2)c(C)c1	0%[57.1 µM]	4%	3%	x	-7%	19%[57.1 µM]
Cc1cc(C)nc(SCC(=O)Oc2ccc3oc(=O)cc(C)c3c2)n1	10%[57.1 µM]	-16%	6%	1%	6%	1µM*
Cc1ccc(CNC(=O)CCCCCn2c(=O)c3sccc3n(CC(=O)C(C)(C)C)c2=O)cc1	4%	-15%	-29%	x	x	16%
CCCCCCC(O)(c1ccccc1)C(CN1CCOCC1)c1ccccc1 (configuration not stated)	2%	u	3.5µM*	-1%	5%	15%
CN1C2CCC1CC(NC(=O)n1c(=O)[nH]c3ccccc31)C2 (configuration not stated)	x	x	x	4%	x	x
CCOc1ccc(NS(=O)(=O)c2ccc(NC(=O)N3CCCC3)cc2)cc1	-4%[57.1 µM]	4%	5%	x	26%	14%[57.1 µM]
COCCCN(C(=S)Nc1ccc(C)cc1Cl)C(C)c1ccncc1 (configuration not stated)	0%	7%	u	-2%	1%	-7%
CC1=C(C(=O)OC2CCCC2)C(c2ccc(F)cc2F)CC(=O)N1 (configuration not stated)	-6%	5%	u	-11%	11%	-4%
O=C(Nc1ccncc1)C1C(=O)c2ccccc2N(Cc2ccccc2)C1=O (configuration not stated)	-1%	x	x	x	x	-7%
Cc1ccc2nc3c(nc2c1C)CCCC3	13%[57.1 µM]	12%	15%	10%	0%	8%[57.1 µM]
O=C(CSc1ccc(-c2ccco2)nn1)N1CCCC1	2%	0%	-8%	9%	-11%	45µM*
Cc1ccc(NC(=O)Cn2c(=O)n(Cc3ccc4c(c3)OCO4)c(=O)c3ccc(C(=O)NC4CCCCC4)cc32)cc1	15%	0%	4%	2%	11%	16%
Brc1ccc(N/N=C(/N=Nc2nn[nH]n2)c2ccccc2)cc1	-15%	u	1.3µM*	9%	0%	-18%
CN1CCN(c2ccc(-c3cccc(NC(=O)COc4ccc(Cl)cc4)c3)nn2)CC1	-7%	u	u	-16%	5%	0%
C1=CN2CC=Cc3cc(/C=C/c4ccnc5ccccc45)cc(c32)C1	7%[0.0914 µM]	x	x	x	x	u
Cc1[nH]n(-c2ncc(-c3ccccc3)s2)c(=O)c1C(c1ccc(Cl)cc1)C(C#N)C#N (configuration not stated)	-8%	-24%	u	-28%	-10%	22µM*
COC(=O)c1ccc(-c2ccc(/C=N/N3C(=O)C4C5C=CC(C6CC56)C4C3=O)o2)cc1 (configuration not stated)	21%	14%[1.53 µM]	u	-13%	-1%	20µM*
O=c1c2cc(N3CCOCC3)ccc2[nH]c(=S)n1Cc1cccc(Cl)c1	15%	3%	-7%	-10%	0%	0%
CN(C)CCC(=O)c1ccc2c(c1)OCO2	9%	-20%	6%	-1%	0%	0.32µM*
CC(=O)c1cc(-c2ccccc2)n(CC(=O)NCCc2ccc(C)cc2)c1C	3%[57.1 µM]	-1%	11%	x	-12%	30%[57.1 µM]
